Measured values: PubChem BioAssay AID434958 (Southern Research Specialized Biocontainment Screening …, 2010)
Hit rate of the full screen: of about 1,200 compounds, about 400 (33%) were called active. The rule behind the calls is not given here. A selection follows. Measured potencies and affinities stand elsewhere.

Test: mammalian cell cytotoxicity, dose response, cytotoxicity control (AID 434958);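 note: cells exposed to compound for 72 hours before readout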
Conditions: cytotoxicity counter-screen; series mostly up to 40 µM

| Structure (SMILES) | outcome |
| --- | --- |
| O=C(Nc1ccc(Cl)cc1F)c1cccc2ccccc12 | inactive |
| CCc1ccccc1NC(=O)CNC(=O)c1cc(C2CC2)nn1-c1ccccc1 | inactive |
| O=C(NCc1ccc2c(c1)OCO2)Nc1ccc2ccccc2c1 | inactive |
| CCN(CC)C(=O)CSc1nnc2nnc3cc(OC)ccc3n12 | inactive |
| CN1C/C(=N\S(=O)(=O)c2ccccc2)N(C)C1=O | inactive |
| Cn1cccc1/C=C1/C(=O)NC(=O)N(Cc2ccc(F)cc2)C1=O | inactive |
| COCCNC(=S)N/N=C1\CC(C)CC(C)(C)C1 (stereo unspecified) | inactive |
| CC(=O)Nc1cccc(-n2nnc(SCC(=O)Nc3ccc(F)c(Cl)c3)n2)c1 | inactive |
| COC(=O)CN1C(CN2CCOCC2)=Nc2ccc(Br)cc2C1c1ccccc1 (stereo unspecified) | inactive |
| CSc1ccc(/C=C/C(=O)Nc2ccccc2)cc1 | inactive |
| CCOc1ccc(N2C(=O)CC(N)C2=O)cc1 (stereo unspecified) | inactive |
| O=C(NC1CCCCCCC1)c1ccc(Br)cc1 | inactive |
| CCCC(C)NC(=O)c1ccc(OCc2ccc(Cl)cc2)c(OC)c1 (stereo unspecified) | inactive |
| Cc1ccc(C)c(N2CCN(C3CCCC(C)C3)CC2)c1 (stereo unspecified) | inactive |
| O=C(Nc1ccc(Cl)cc1)C1CC2CCCC(C1)C2=O (stereo unspecified) | inactive |
| Cc1ccc(NC(=O)CSc2n[nH]c(-c3ccco3)n2)cc1 | inactive |

| Structure (SMILES) | outcome |
| --- | --- |
| CCCC(C(=O)N1CCOCC1)N1C(=O)C2C3C=CC(C3)C2C1=O (stereo unspecified) | inactive |
| Cc1c(C(=O)c2ccccc2)oc2ccc3ccccc3c12 | inactive |
| Cc1ccc(C(=O)Nc2c(C)cc(C)c3cccnc23)cc1 | inactive |
| COCCOC(=O)c1c(C)oc2ccc(OC(=O)c3c(OC)cccc3OC)cc12 | inactive |
| COc1ccc(-c2c(-c3ccsc3)oc3ccc(N4CCOCC4)cc23)cc1 | inactive |
| Cc1nn(C)c(C)c1C1C(C#N)=C(N)OC2=C1C(=O)CCC2 (stereo unspecified) | inactive |
| Cc1cccnc1NC(=O)c1cc2ccccc2oc1=O | inactive |
| Cc1ccc(C)c(NC(=O)C2Cc3ccccc3CN2C(=O)OCc2ccccc2)c1 (stereo unspecified) | inactive |
| CNc1ccccc1NC(=O)C1CCCN1C(=O)OCc1ccccc1 (stereo unspecified) | inactive |
| O=C(NC(=S)N1CCOCC1)c1ccc([N+](=O)[O-])cc1 | inactive |
| NC(=O)CN1C(=O)C(O)(CC(=O)/C=C\C=C\c2ccccc2)c2ccccc21 (stereo unspecified) | inactive |
| C=CCC(Nc1ccccc1)C12C=CC(O1)C(C(=O)OC)=C2C(=O)OC (stereo unspecified) | inactive |
| COc1cc(C(=O)N/N=C/c2ccc(OC(=O)c3cccc(C)c3)cc2)ccc1O | inactive |
| COc1ccc2ccccc2c1/C=N/NC(=O)c1cccc(C)c1 | inactive |
| Cc1ccccc1NC(=O)/C(C#N)=C\c1cc(C)n(-c2ccc(C(=O)O)cc2)c1C | inactive |
